The text below walks through data of PubChem BioAssay.

The structures appear in SMILES notation. Active and inactive are the calls of the source.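 The calls were made as follows, unless noted: active = NADPH fluorescence slope more negative than the mean of all samples by about 3 SD, 99.7% confidence; inactive = the rest.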

Test [1] can be described thus: inhibitors of TNFa-induced NFkB p65 translocation, primary screen, imaging, HUVEC, MLSMR starter and 10KST1 sets (AID 438;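 active = inhibition above 20% together with a positive visual image hit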;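 also: compound added about 3h40 before a 20 min TNFalpha stimulation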;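 as to inhibition: signal is the nuclear over cytoplasmic p65 intensity ratio per well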). The conditions noted are these: HUVEC TNFa-induced p65 nuclear translocation; cell count: measured here: nuclei count (cytotoxicity indicator), at 2.08 µM; inhibition: at 2 µM, stronger effect = higher value, 0% TNFa-plus-vehicle, 100% no-TNFa wells.
The nature of test [2]: endothelial E-selectin expression blockers – imaging, HUVEC, immunofluorescence, MLSMR starter and 10KST1 sets, primary screen (AID 487;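 active = visually confirmed hit in the image check and inhibition above 20%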;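 as to inhibition: signal is fraction of cell area covered by stained E-selectin grains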;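 as to nuclei count: 100% = median nuclei count of all wells on the same plate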). The conditions noted are these: HUVEC TNFalpha-induced E-selectin immunofluorescence imaging, at 2 µM; inhibition: stronger effect = higher value; nuclei count: measured here: cell number, toxicity.
A short description of test [3]: Primary imaging screen for DUSP6 inhibitors that restore phospho-Erk in transfected HeLa cells, chemical complementation (AID 609;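 active = compounds giving at least 50% inhibition in the cell-based MKP-3 phosphatase rescue imaging test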;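 as to inhibition: phospho-Erk level distribution per well compared with pooled transfected vehicle control wells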). Conditions: HeLa MKP-3 transfected, phospho-Erk imaging KS statistic, at 10 µM, cells stimulated with TPA for 15 min.
In test [4] the target is Dual specificity protein phosphatase 6 (Homo sapiens) (UniProt Q16828). The description is as above. The conditions noted are these: HeLa MKP-3 transfected, phospho-Erk imaging KS statistic; at 10 µM; stronger effect = higher value; cells stimulated with TPA for 15 min.
In test [5] the target is Voltage-gated potassium channel subunit beta-2 (Rattus norvegicus) (UniProt P62483). As to the kind of experiment: inhibitors of rat Kvbeta2 reductase activity – biochemical, NADPH fluorescence, primary screen (AID 622;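 active = fluorescence slope higher than the sample average by over 3 SD, cut at about -0.22 in these data, passing the limit was not always enough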;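 also: slope of raw intensity against log time taken from 70 to 1610 s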). Conditions: recombinant KvBeta, 4-cyanobenzaldehyde reduction, at 10 µM, stronger effect = higher value.
Test [6] shares this target. As to the kind of experiment: enhancers of rat Kvbeta2 NADPH turnover – biochemical, NADPH fluorescence, primary screen (AID 623).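 Also: fluorescence intensity change per second fitted from 20 to 320 s.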 Conditions: Recombinant KvBeta, NADPH fluorescence decrease slope, 10 min; at 10 µM; stronger effect = lower value.
In test [7] the target is Muscarinic acetylcholine receptor M4 (Homo sapiens) (UniProt P08173). As to the kind of experiment: M4-linked GIRK flux change, two-sided – cell-based, HEK293 M4/GIRK, thallium flux, BTC-AM, M4 allosteric agonist project, primary screen (AID 625;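 active = fluorescence slope after compound addition differing from the mean of all tested samples at 99.7% confidence, mostly higher but some lower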;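 also: thallium influx through GIRK channels coupled to M4 in HEK293 cells with BTC-AM dye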). Conditions: at 10 µM, actives lie on both sides.
A short description of test [8]: inhibitors of larval lipid processing in zebrafish, primary screen, whole organism, PED6 fluorescence, gall bladder and intestine (AID 686;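 active = a full or partial loss of lipid-probe fluorescence in the fish gall bladder, intestine or both, judged by eye; inactive = no fluorescence loss, or compound toxic to the fish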;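 also: larvae 5 to 7 days old with five fish per well; signal comes from phospholipase A2 cleavage of quenched PED6 carried via bile; overnight exposure to compound and PED6 before scoring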). Conditions: Zebrafish larvae PED6 lipid processing, fluorescence scoring; screened at 20 µM (by protocol).
Test [9] is described as follows: loss of swimming-algae plug formation – whole organism, Chlamydomonas reinhardtii, WT vs cilia-less mutant, absorbance, 96-well, primary screen (AID 463189;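 active = inhibition at or above 50% relative to wild type and mutant plate controls; inactive = inhibition below 50%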;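 also: 0% = wild type cc124 cells in DMSO and 100% = ciliumless bld1 mutant cells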). The conditions noted are these: Chlamydomonas reinhardtii gravitaxis, OD600 absorbance, 2 days; at 10 µM; stronger effect = higher value.
[10] abbreviates: measured here: cell density z-score.
The mark [11] stands for this setting: measured here: nuclear c-Myc green intensity z-score.
Setting [12] is: measured here: nuclear pErk red intensity z-score, stronger effect = higher value.

Sequence of Voltage-gated potassium channel subunit beta-2 (Rattus norvegicus) (P62483 whole entry, looked up): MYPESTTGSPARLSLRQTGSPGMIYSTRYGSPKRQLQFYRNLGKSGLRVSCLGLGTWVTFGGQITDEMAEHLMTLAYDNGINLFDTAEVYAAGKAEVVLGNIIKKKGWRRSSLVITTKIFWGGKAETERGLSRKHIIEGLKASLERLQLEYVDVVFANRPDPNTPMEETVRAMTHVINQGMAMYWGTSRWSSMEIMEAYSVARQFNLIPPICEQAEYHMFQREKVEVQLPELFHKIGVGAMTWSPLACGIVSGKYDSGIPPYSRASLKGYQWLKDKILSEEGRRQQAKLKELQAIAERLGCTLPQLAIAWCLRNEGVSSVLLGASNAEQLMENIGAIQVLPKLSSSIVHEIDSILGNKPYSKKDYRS
Sequence of Dual specificity protein phosphatase 6 (Homo sapiens) (Q16828 whole entry, looked up): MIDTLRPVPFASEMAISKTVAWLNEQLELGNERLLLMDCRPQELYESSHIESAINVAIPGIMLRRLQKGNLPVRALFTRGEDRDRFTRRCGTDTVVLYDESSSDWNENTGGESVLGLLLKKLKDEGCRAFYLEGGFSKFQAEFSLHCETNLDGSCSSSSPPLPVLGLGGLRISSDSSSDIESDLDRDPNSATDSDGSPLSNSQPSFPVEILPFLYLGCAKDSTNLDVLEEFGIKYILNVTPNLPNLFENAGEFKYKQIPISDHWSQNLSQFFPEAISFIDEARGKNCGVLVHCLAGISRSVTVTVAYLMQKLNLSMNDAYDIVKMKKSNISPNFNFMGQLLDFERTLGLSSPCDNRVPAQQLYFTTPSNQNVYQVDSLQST
Sequence of Muscarinic acetylcholine receptor M4 (Homo sapiens) (P08173 whole entry, looked up): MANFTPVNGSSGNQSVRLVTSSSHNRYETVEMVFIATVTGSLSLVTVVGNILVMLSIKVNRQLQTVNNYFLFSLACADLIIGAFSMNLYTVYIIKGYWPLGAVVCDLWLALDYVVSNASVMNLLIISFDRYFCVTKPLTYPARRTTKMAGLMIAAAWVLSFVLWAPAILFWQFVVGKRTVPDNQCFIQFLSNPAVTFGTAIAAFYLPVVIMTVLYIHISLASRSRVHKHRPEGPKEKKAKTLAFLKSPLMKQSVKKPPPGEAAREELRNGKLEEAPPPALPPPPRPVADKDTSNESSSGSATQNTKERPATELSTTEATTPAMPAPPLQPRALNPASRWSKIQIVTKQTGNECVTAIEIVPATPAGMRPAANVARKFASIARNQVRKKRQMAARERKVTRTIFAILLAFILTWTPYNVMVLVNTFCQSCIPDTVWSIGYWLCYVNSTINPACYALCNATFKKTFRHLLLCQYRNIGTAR

On to `Nc1nnnn1/N=C/c1cccc(Oc2ccccc2)c1`, for which the cell count in [1] was found to be 539. In addition, the inhibition (as a rule, the drop in the measured response relative to a control, in per cent) was -12.1% (inactive) in test [1], 65.8% (inactive) in test [2], 21% (inactive) in test [4] and 13.4% (inactive) in test [9]. Also, the nuclei count in [2] worked out at 88.7%. In addition, the results for the z-score in test [3] (setting [10]), in test [3] (setting [11]) and in [3] (setting [12]) were 1.62, -1.31 and -1.66, respectively. For the same compound, the fluorescence slope in test [5] is -0.523 (inactive); in test [7], 0.00678 (inactive). Also, the NADPH fluorescence slope in test [6] is -1.8e-05 (inactive). For the same compound, the outcome in [8] was inactive.
On to `CCC(=O)Nc1nc2ccccc2n1Cc1ccccc1C`, for which the cell count in [1] was 480. Also, the inhibition in [1] is -2.1% (inactive); in test [2], -158% (inactive); in test [4] it was -3.97% (inactive); in test [9], -13.6% (inactive). This compound registered a nuclei count in [2] of 114%. Further, the z-score was 0.4 in test [3] (setting [10]), 0.0083 in test [3] (setting [11]) and 0.265 in test [3] (setting [12]). Moreover, the fluorescence slope was -0.407 (inactive) in test [5] and 0.00508 (inactive) in [7]. For the same compound, the NADPH fluorescence slope in test [6] is 1.4e-06 (inactive). Also, the outcome in test [8] was inactive.
For the compound `COc1ccc(OC)c(C2/C(=C(\O)c3ccc(OC)c(Cl)c3)C(=O)C(=O)N2CCN(C)C)c1` (centres undefined), in test [1], the cell count was 680. Further, the inhibition in test [1] is -6.8% (inactive); in test [2], -97.8% (inactive); in test [4] it was -2.91% (inactive); in test [9], 14% (inactive). This compound also came in with a nuclei count in test [2] of 173%. The z-score was -0.468 in test [3] (setting [10]), -0.414 in test [3] (setting [11]) and -1.65 in test [3] (setting [12]). Also, the fluorescence slope in test [5] was -0.449 (inactive); in test [7], 0.00525 (inactive). For the same compound, in test [6], the NADPH fluorescence slope is -3.7e-05 (inactive). In addition, in test [8], the call was inactive.
For the compound `Cc1cccc(-c2nc(C#N)c(NC3CCCCC3)o2)c1`, the cell count in [1] came to 373. In addition, the inhibition is -5.1% (inactive) in test [1], -71.9% (inactive) in [2], 9.82% (inactive) in [4] and -0.036% (inactive) in test [9]. For the same compound, the nuclei count in test [2] was determined as 134%. The z-score in test [3] (setting [10]) is 1.1; in test [3] (setting [11]) it was -0.201; in test [3] (setting [12]) it was -0.602. Besides, the fluorescence slope in [5] was -0.492 (inactive); in [7], 0.00501 (inactive). In addition, the NADPH fluorescence slope in [6] is -0.000119 (inactive). Further, the compound was called inactive in [8].
On to `CCOC(=O)N1CCN(C2OC(=O)c3ccccc32)CC1` (centres undefined), for which, in test [1], the cell count was 380. Also, the inhibition in test [1] was 0.8% (inactive); in [2] it was -125% (inactive); in test [4], 24.4% (inactive); in [9] it was 14% (inactive). The compound also yielded a nuclei count in test [2] of 146%. In addition, the z-score in test [3] (setting [10]) is -0.546; in test [3] (setting [11]), -0.533; in [3] (setting [12]), -0.506. The fluorescence slope in test [5] was -0.459 (inactive); in test [7], 0.00469 (inactive). In addition, the NADPH fluorescence slope in test [6] was -0.000295 (inactive). The outcome in test [8] is “inactive; toxic”.
In the case of `CC(C)OC(=O)CCNc1n[nH]c(=O)[nH]c1=O`, the cell count in test [1] was determined as 635. The inhibition in test [1] was -4.3% (inactive); in test [2], -4.4% (inactive); in test [4], -4.27% (inactive); in [9] it was -8.46% (inactive). In test [2], this compound showed a nuclei count of 119%. Also, the z-score in [3] (setting [10]) was 0.648; in [3] (setting [11]), 0.239; in [3] (setting [12]), 0.621. The fluorescence slope in test [5] is -0.499 (inactive); in test [7], 0.00594 (inactive). For the same compound, the NADPH fluorescence slope in test [6] was -0.000105 (inactive). Moreover, the compound was called inactive in test [8].
On to `COC(=O)c1ccc(C2/C(=C(\O)c3cccc(OC)c3)C(=O)C(=O)N2CCCN(C)C)cc1` (centres undefined), for which the cell count in [1] worked out at 632. The inhibition is -19.7% (inactive) in test [1], -82.8% (inactive) in test [2], 7.21% (inactive) in [4] and 20.5% (inactive) in test [9]. For the same compound, the nuclei count in test [2] worked out at 145%. In addition, the z-score in test [3] (setting [10]) is 0.797; in test [3] (setting [11]), -1.05; in [3] (setting [12]), -0.8. Besides, the fluorescence slope in test [5] is -0.524 (inactive); in [7], 0.006 (inactive). Also, the NADPH fluorescence slope in [6] was -1.5e-05 (inactive). The result in test [8] was inactive.
`O=C(Oc1cccnc1)c1ccco1`: the cell count in [1] worked out at 545. For the same compound, the inhibition in test [1] is -0.5% (inactive); in test [2], 2.1% (inactive); in test [4], -3.95% (inactive); in test [9], -17% (inactive). For the same compound, in test [2], the nuclei count was 99%. Besides, the z-score in [3] (setting [10]) is -1.51; in test [3] (setting [11]), 1.45; in test [3] (setting [12]), 1.18. Also, the fluorescence slope was -0.449 (inactive) in [5] and 0.00414 (inactive) in test [7]. For the same compound, the NADPH fluorescence slope in test [6] was -4.3e-05 (inactive). Besides, in test [8], the compound was classed as inactive.
With `N#Cc1c2c(c(-c3ccco3)[nH]c1=O)CCCC2`, the cell count in [1] amounted to 576. Also, the inhibition was -5% (inactive) in test [1], -60.2% (inactive) in test [2], -5.81% (inactive) in test [4] and 17% (inactive) in test [9]. Further, the nuclei count in test [2] amounted to 152%. The z-score in test [3] (setting [10]) is -0.652; in test [3] (setting [11]), 0.857; in test [3] (setting [12]) it was 0.409. Also, the fluorescence slope is -0.435 (inactive) in [5] and 0.00432 (inactive) in test [7]. For the same compound, in [6], the NADPH fluorescence slope is -0.000117 (inactive). Besides, the outcome in test [8] was inactive.
For `CC(C)c1[nH]c(=O)c(C#N)c2c1CSC(C)(C)C2`, the cell count in test [1] was 507. Also, the inhibition in test [1] was -14% (inactive); in test [2], 4% (inactive); in test [4], 5.35% (inactive); in test [9], 14% (inactive). Further, in [2], the nuclei count is 89.3%. The z-score was 0.147 in test [3] (setting [10]), 0.162 in test [3] (setting [11]) and -0.0562 in [3] (setting [12]). Further, the fluorescence slope was -0.428 (inactive) in test [5] and 0.0036 (inactive) in test [7]. For the same compound, the NADPH fluorescence slope in test [6] was 3.3e-05 (inactive). For the same compound, the outcome in test [8] was inactive.
As for `COC(=O)c1ccc(C2/C(=C(\O)c3cccc(OC)c3)C(=O)C(=O)N2CCCN2CCOCC2)cc1` (centres undefined), the cell count in [1] was 620. In addition, the inhibition in [1] was -10.1% (inactive); in [2], -57.4% (inactive); in [4] it was 20.2% (inactive); in test [9] it was 14.7% (inactive). In test [2], this compound had a nuclei count of 150%. Further, the z-score in test [3] (setting [10]) is 0.836; in [3] (setting [11]), -1.51; in test [3] (setting [12]), -1.62. The values for the fluorescence slope in [5] and in [7] were -0.507 (inactive) and 0.00584 (inactive), respectively. The NADPH fluorescence slope in [6] is -2e-05 (inactive). For the same compound, the call in [8] was inactive.
On to `COc1ccc(CC(=O)OCN2C(=O)c3ccccc3C2=O)cc1`, for which, in test [1], the cell count turned out to be 518. Besides, the inhibition in test [1] is -10.2% (inactive); in [2], -70.2% (inactive); in test [4] it was 11.9% (inactive); in test [9] it was 20.5% (inactive). This compound displayed a nuclei count in test [2] of 138%. Besides, the z-score in test [3] (setting [10]) was 0.489; in test [3] (setting [11]), -1.2; in test [3] (setting [12]) it was -0.603. Moreover, the fluorescence slope was -0.359 (inactive) in test [5] and 0.00563 (inactive) in [7]. For the same compound, in test [6], the NADPH fluorescence slope was -1.7e-05 (inactive). Also, the result in test [8] was inactive.
On to `C=CCN(C)CCCNC(=O)/C=N/O`, for which the cell count in test [1] came out at 585. The inhibition in test [1] is -6.9% (inactive); in [2], 22.6% (inactive); in [4], 31.4% (inactive); in test [9], -9.97% (inactive). The nuclei count in test [2] was 87%. The z-score in [3] (setting [10]) was 1.68; in test [3] (setting [11]), -0.8; in [3] (setting [12]) it was -0.822. For the same compound, the fluorescence slope in test [5] is -0.504 (inactive); in test [7], 0.00593 (inactive). Besides, the NADPH fluorescence slope in test [6] is -8.8e-05 (inactive). The call in test [8] was inactive.
